The record followed here is PubChem BioAssay (NCATS).

Several values for one entry are separate records, joined by “and”; a condition that tells them apart may be missing. Identical values can stand only once. Records with an inconclusive call do not appear.

This test can be described thus: qHTS assay for small molecule antagonists of peroxisome proliferator-activated receptor delta signaling (AID 588535).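 Further: cells co-treated with a PPAR-delta agonist as stimulator during compound exposure.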 The following applies: HEK293T PPARd-UAS-bla, beta-lactamase FRET ratio, 18 h; 460 nm channel. The gist of the method:
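Cell-based beta-lactamase assay in antagonist mode: 4000 HEK293T PPAR-delta-UAS-bla cells per well, 5 hr preincubation then 18 hr compound incubation at 37 C. IC50 obtained by Hill equation fitting.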
On the technique in general: In qHTS, concentration-response curves come from the screen itself.
On to `CCOP(=S)(OCC)Oc1cc(C)nc(C(C)C)n1`, for which the max response is -10.2% and 44.9%.

Take `CC(C)(C)CC(C)(C)c1ccc(O)cc1`: the max response is -1.27%.

For the compound `Oc1ccc(Cl)cc1Cc1ccccc1`, the max response was 28.1% and 8.37%.
